Sampled rows, rich in hits. Any-hit rate of the full collection: about 6.7%.
Pf Dd2 growth: blocks growth of Plasmodium falciparum Dd2 parasites. P. falciparum Dd2 growth, SYBR Green, 72 h; hits give low values. activity change, % at 10 µM. 2.3% of 94,000 active; in the data active = activity change below about -80%; inconclusive = no clear call, values can overlap the other calls
T cruzi growth-1: inhibitors of T. cruzi proliferation | T. cruzi beta-gal in NIH3T3, GalScreen luminescence, 90 h | inhibition, % at 8.34 µM | 5.9% of 77,000 active;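 active = mean inhibition above about 93%, with at least 55% of replicates each passing it, limit read from the data, passing the limit was not always enough; inconclusive = only one of those two conditions holds; inactive = neither condition holds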
C diff growth: inhibitors of Clostridium difficile growth. Clostridium difficile clinical isolate growth, OD600, 24 h; hits give low values. growth activity, negative = inhibition, % at 16 µg/mL (by protocol). 0.25% of 86,000 active. AID 1259249;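 active = mean growth activity at or below -80% and every replicate also at or below -80%; inconclusive = mean at or below -80% but some replicate above -80%; inactive = mean growth activity above -80%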
T cruzi growth-2: Trypanosoma cruzi proliferation inhibition; shares compounds with T cruzi growth-1; inhibition, % at 8.35 µM; 72% of 5,600 active; T. cruzi beta-gal in NIH3T3, GalScreen luminescence, 90 h;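 active = mean replicate inhibition above about 95% and at least 55% of replicates individually reaching it, limit read from the data; inconclusive = only one of the two criteria is met; inactive = neither criterion is met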
T cruzi growth-3: inhibitors of T. cruzi proliferation | shares compounds with T cruzi growth-1 | T. cruzi beta-gal in NIH3T3, GalScreen luminescence, 90 h | inhibition, % at 2.09 µM | 21% of 5,600 active | AID 651740;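 active = mean inhibition above about 95%, with at least 55% of replicates also reaching it, limit read from the data; inconclusive = meets just one of the two conditions; inactive = meets neither condition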
NIH3T3 tox: cytotoxicity in mouse NIH/3T3 fibroblasts; shares compounds with T cruzi growth-1; NIH/3T3 viability, CellTiter-Glo ATP luminescence, 90 h; cytotoxicity (signal decrease), % at 8.35 µM; 14% of 5,600 active; AID 651742;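 active = mean signal decrease across replicates above about 35% based on untreated-well scatter, with enough replicates individually passing, limit read from the data; inconclusive = no rule stated though some were filed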
NIH3T3 tox 2: cytotoxicity in mouse NIH/3T3 fibroblasts. 56% of 5,600 active. inhibition, % at 24.9 µM. AID 651744. shares compounds with T cruzi growth-1. NIH/3T3 viability, CellTiter-Glo ATP luminescence, 90 h;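 active = mean loss of cell viability signal at or above a set limit, and enough replicates individually reaching it; inconclusive = meets only the mean limit or only the replicate share; inactive = meets neither condition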
Large screens that a line does not name were inactive (follow-up assays come after a bar, where shown).

C/C=C/c1ccc([C@@H]2[C@@H](CO)N(C(C)=O)[C@H]2CN(CC)C(=O)CC)cc1	T cruzi growth-1 100.7 | T cruzi growth-2 106.0 | T cruzi growth-3 inactive | NIH3T3 tox inactive | NIH3T3 tox 2 inactive
CC(C)C#Cc1ccc2c(c1)O[C@@H](CN(C)C(=O)Nc1ccccc1)[C@@H](C)CN([C@@H](C)CO)S2(=O)=O	none (no result: T cruzi growth-1)
C[C@H]1CN([C@@H](C)CO)S(=O)(=O)c2ccc(C#Cc3ccccc3)cc2O[C@H]1CN(C)C(=O)Nc1ccc2c(c1)OCO2	T cruzi growth-1 132 | T cruzi growth-2 99 | T cruzi growth-3 inactive | NIH3T3 tox inactive | NIH3T3 tox 2 inactive
CC(C)NC[C@H]1[C@@H](c2ccc(C3=CCCCC3)cc2)[C@@H](CO)N1C(=O)NC(C)C	T cruzi growth-1 inconclusive | T cruzi growth-2 102 | T cruzi growth-3 inactive | NIH3T3 tox 39 | NIH3T3 tox 2 104
O=C(NCC(F)(F)F)[C@@H]1[C@@H](CO)[C@@H]2Cn3c(cccc3=O)[C@H]1N2CC1CCCC1	none (no result: T cruzi growth-1)
OC[C@@H]1[C@H](c2ccc(C#CC3CC3)cc2)[C@H]2CN(CCC(F)(F)F)CCCCN12	T cruzi growth-1 105 | T cruzi growth-2 108 | T cruzi growth-3 inconclusive | NIH3T3 tox inactive | NIH3T3 tox 2 104
CCc1cnc(N2[C@H](CO)[C@H](c3ccc(C4=CCCCC4)cc3)[C@@H]2C#N)s1	T cruzi growth-1 103.5 | T cruzi growth-2 104.5 | T cruzi growth-3 101.7 | NIH3T3 tox 38.0 | NIH3T3 tox 2 40.0
CCCNC(=O)N(C)C[C@H]1Oc2cc(C#CCN(C)C)ccc2S(=O)(=O)N([C@@H](C)CO)C[C@@H]1C	T cruzi growth-1 inconclusive | T cruzi growth-2 inactive | T cruzi growth-3 inactive | NIH3T3 tox inactive | NIH3T3 tox 2 inactive
C[C@@H]1CN([C@H](C)CO)S(=O)(=O)c2ccc(-c3ccncc3)cc2O[C@H]1CN(C)Cc1ccccc1	T cruzi growth-1 inconclusive | T cruzi growth-2 98 | T cruzi growth-3 100 | NIH3T3 tox 60 | NIH3T3 tox 2 94
C[C@H]1CN([C@@H](C)CO)C(=O)c2cccc(NC(=O)c3cnccn3)c2O[C@@H]1CN(C)Cc1ccc(Cl)c(Cl)c1	T cruzi growth-1 109.0 | T cruzi growth-2 inactive | T cruzi growth-3 inactive | NIH3T3 tox inactive | NIH3T3 tox 2 49.7
C[C@H]1CCCCO[C@H](CN(C)C(=O)C2CCCCC2)[C@@H](C)CN([C@@H](C)CO)C(=O)c2cc(NS(=O)(=O)c3ccc(F)cc3)ccc2O1	none
C[C@H]1CN([C@@H](C)CO)C(=O)Cc2cc(NC(=O)Nc3ccccc3)ccc2O[C@@H]1CN(C)C(=O)Nc1cccc2ccccc12	none
Cc1noc(C)c1S(=O)(=O)Nc1ccc2c(c1)C(=O)N([C@H](C)CO)C[C@@H](C)[C@@H](CN(C)S(C)(=O)=O)O2	none
C[C@H]1CN([C@@H](C)CO)C(=O)c2cc(NC(=O)Cc3ccccc3)ccc2O[C@H]1CN(C)Cc1ccc(C(=O)Nc2ccccc2N)cc1	T cruzi growth-1 inconclusive | T cruzi growth-2 inactive | T cruzi growth-3 inactive | NIH3T3 tox inactive | NIH3T3 tox 2 inconclusive
C[C@@H]1CN([C@@H](C)CO)C(=O)c2cc(NC(=O)CCC(F)(F)F)ccc2O[C@H]1CN(C)Cc1ccc(C(=O)O)cc1	none
COc1ccc(-c2ccc3c(c2)[C@H]2[C@H](CCN2C(=O)c2cnccn2)[C@H](CO)N3)cc1	T cruzi growth-1 108 | T cruzi growth-2 105 | T cruzi growth-3 112 | NIH3T3 tox inactive | NIH3T3 tox 2 inactive
O=C(c1ccccc1F)N1C[C@H]2O[C@@H](CNS(=O)(=O)c3ccccc3)CC[C@H]21	none (no result: T cruzi growth-1)
O=C(Nc1ccccc1)N1CCCCN2[C@H](CO)[C@@H](c3ccc(-c4ccncc4)cc3)[C@@H]2C1	none
C[C@H](CO)N1C[C@H](C)[C@@H](CN(C)C(=O)c2cccc(F)c2)Oc2cc(-c3ccncc3)ccc2S1(=O)=O	T cruzi growth-1 110 | T cruzi growth-2 inactive | T cruzi growth-3 inactive | NIH3T3 tox inactive | NIH3T3 tox 2 44
C[C@@H]1CCCCO[C@H](CN(C)Cc2ccc(C(F)(F)F)cc2)[C@H](C)CN([C@H](C)CO)C(=O)c2cc(NC(=O)Nc3ccc4c(c3)OCO4)ccc2O1	none (no result: C diff growth)
COc1ccccc1NC(=O)N1CC(=O)N2[C@H](CO)[C@H](c3ccc(-c4ccc(F)cc4)cc3)[C@@H]2C1	none (no result: T cruzi growth-1)
C[C@@H]1CN([C@@H](C)CO)C(=O)c2cccc(NS(=O)(=O)c3cccs3)c2O[C@H]1CN(C)S(=O)(=O)c1ccccc1	none (no result: C diff growth)
COc1ccc(NC(=O)Nc2ccc3c(c2)C(=O)N([C@H](C)CO)C[C@@H](C)[C@H](CN(C)S(=O)(=O)c2ccc(C)cc2)OCCCC[C@@H](C)O3)cc1	none (no result: T cruzi growth-1, C diff growth)
Cc1ccccc1S(=O)(=O)N1CC[C@@H]2[C@H](CO)Nc3ccc(-c4cccc(F)c4)cc3[C@@H]21	T cruzi growth-1 104.5 | T cruzi growth-2 inconclusive | T cruzi growth-3 108.6 | NIH3T3 tox inactive | NIH3T3 tox 2 104.1
COc1cccc(-c2ccc3c(c2)[C@@H]2[C@@H](CCN2C(=O)C2CCCC2)[C@@H](CO)N3)c1	none (no result: T cruzi growth-1)
COc1ccccc1-c1ccc2c(c1)O[C@@H](CN(C)C)[C@@H](C)CN([C@H](C)CO)S2(=O)=O	none
COCCNC(=O)C[C@H]1CC[C@H]2[C@@H](COc3ccc(NC(=O)Cc4ccccc4)cc3C(=O)N2C)O1	none
O=C(C[C@H]1C[C@@H]2c3cc(NC(=O)C4CCC4)ccc3O[C@@H]2[C@H](CO)O1)NCc1ccc(-c2ccccc2)cc1	none
O=C(Cc1ccccc1)N1CC[C@@H]2[C@H](CO)Nc3ccc(-c4ccc(F)cc4)cc3[C@@H]21	none
CC(C)NC(=O)N(C)C[C@@H]1Oc2cc(-c3ccncc3)ccc2S(=O)(=O)N([C@@H](C)CO)C[C@H]1C	T cruzi growth-1 111 | T cruzi growth-2 inactive | T cruzi growth-3 inactive | NIH3T3 tox inactive | NIH3T3 tox 2 inactive
COCC(=O)Nc1ccc2c(c1)[C@H]1C[C@@H](CC(=O)NCc3ccccc3)O[C@@H](CO)[C@H]1O2	none (no result: C diff growth)
CCC(=O)N(C)C[C@H]1Oc2cc(C#CCN(C)C)ccc2S(=O)(=O)N([C@@H](C)CO)C[C@@H]1C	T cruzi growth-1 102 | T cruzi growth-2 104 | T cruzi growth-3 inconclusive | NIH3T3 tox inactive | NIH3T3 tox 2 inactive
O=C(C[C@H]1CC[C@@H]2[C@H](COC[C@H](O)CN2C(=O)c2ccc(F)cc2)O1)NCCCN1CCOCC1	none (no result: C diff growth)
COCC#Cc1ccc2c(c1)O[C@H](CN(C)C(=O)CN(C)C)[C@H](C)CN([C@H](C)CO)S2(=O)=O	none

Screening results as filed in PubChem BioAssay.
